Reference: PubChem BioAssay (EPA / NIEHS)
Values joined by “and” are separate entries in the source; they are usually repeats but may differ in a detail not shown here. Equal entries are not always repeated. Active and inactive are the calls of the source. How the source made its calls: active means hit-call score of the fitted dose curve at least 0.9, where 1 is the maximum; inactive means score below 0.9.

Read-out: Interleukin-8 (IL8), CXCL8 (gene 3576)
Assay: BSK_LPS_IL8: BioMAP Diversity Plus: LPS Assay for Interleukin-8 (IL8) Biomarker Activity (AID 2283078)
Details: primary human HUVEC with PBMC; actives raise or lower the signal
Method in brief: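 Readout is IL-8 by ELISA, taken 24 h after compounds were added to LPS-stimulated endothelial/PBMC co-cultures. Both increases and decreases relative to DMSO control were scored through bidirectional fitting.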

Question: How did the outcome turn out when `CCOC(=O)C(C)Oc1ccc(Oc2cnc3cc(Cl)ccc3n2)cc1` (centres undefined) was run?
Answer: The outcome was “inactive”.

Question: With `C#C[C@]1(O)CC[C@H]2[C@@H]3CCC4=CC(=O)CC[C@@H]4[C@H]3CC[C@@]21CC` as the compound, how does the outcome read?
Answer: The outcome was “inactive”.

Question: Which outcome does the source give for `CC(C)(c1ccc(O)cc1)c1ccc(O)cc1` here?
Answer: Its outcome is “inactive”.

Question: `COC(=O)c1ccccc1S(=O)(=O)NC(=O)Nc1nc(OC(F)F)cc(OC(F)F)n1` was tested. Which outcome did it give?
Answer: Its outcome is “inactive”.

Question: For `S=C(S)NCCNC(=S)S.[Mn+2].[S-]C([S-])=NCCN=C([S-])[S-].[Zn+2]`, which outcome is on record?
Answer: The outcome was “inactive”.

Question: How did the outcome turn out when `CCC(O)=C1C(=O)CC(C(=O)O)CC1=O` (centres undefined) was run?
Answer: The outcome was “inactive”.

Question: `CCCCCOC(=O)COc1cc(N2C(=O)C3=C(CCCC3)C2=O)c(F)cc1Cl` was tested. Which AC50 did it give?
Answer: Its AC50 is 20 µM (active).

Question: `CCOC(=O)c1ccc(O)cc1` was tested. Which outcome did it give?
Answer: The outcome was “inactive”.

Question: With `CCCCC(CC)COC(=O)c1ccccc1C(=O)O` (centres undefined) as the compound, how does the outcome read?
Answer: Its outcome is “inactive”.

Question: How did the outcome turn out when `CCOC(=O)NCCOc1ccc(Oc2ccccc2)cc1` was run?
Answer: Its outcome is “inactive”.

Question: Which outcome does the source give for `CCC(C)OC(=O)N1CCCCC1CCO` (centres undefined) here?
Answer: Its outcome is “inactive”.

Question: How did the outcome turn out when `CCNc1nc(N)nc(Cl)n1` was run?
Answer: The outcome was “inactive”.

Question: For `COC(=O)c1ccccc1C(=O)O`, which outcome is on record?
Answer: Its outcome is “inactive”.

Question: Which outcome does the source give for `COC(=O)c1cccc(C)c1S(=O)(=O)NC(=O)Nc1nc(OCC(F)(F)F)nc(N(C)C)n1` here?
Answer: Its outcome is “inactive”.

Question: Which outcome does the source give for `O=C(O)C1(C(=O)Nc2ccc(Cl)cc2Cl)CC1` here?
Answer: The outcome was “inactive”.

Question: `Oc1ccc(C(c2ccc(O)cc2)C(Cl)(Cl)Cl)cc1` was tested. Which AC50 did it give?
Answer: Its AC50 is 14.9 µM (active).

Question: With `N[C@@H](Cc1cc(I)c(Oc2ccc(O)c(I)c2)c(I)c1)C(=O)O` as the compound, how does the outcome read?
Answer: The outcome was “inactive”.

Question: For `COc1c(Cl)ccc(Cl)c1C(=O)O`, which outcome is on record?
Answer: The outcome was “inactive”.

Question: With `N#CSCSc1nc2ccccc2s1` as the compound, how does the AC50 read?
Answer: The AC50 was 5.09 µM (active) and 9.38 µM (active).

Question: Which AC50 does the source give for `CCN(Cc1c(F)cccc1Cl)c1c([N+](=O)[O-])cc(C(F)(F)F)cc1[N+](=O)[O-]` here?
Answer: Its AC50 is 13.6 µM (active).

Question: Which outcome does the source give for `O=C(O)c1ccccc1` here?
Answer: Its outcome is “inactive”.

Question: Which AC50 does the source give for `Cc1nn(C)c(Oc2ccccc2)c1C=NOCc1ccc(C(=O)OC(C)(C)C)cc1` here?
Answer: Its AC50 is 8.08 µM (active).

Question: How did the outcome turn out when `C[C@]12C[C@H](O)[C@H]3[C@@H](CCC4=CC(=O)CC[C@@]43C)[C@@H]1CC[C@@H]2C(=O)CO` was run?
Answer: Its outcome is “inactive”.

Question: With `CC(=O)[C@H]1CC[C@H]2[C@@H]3CCC4=CC(=O)CC[C@]4(C)[C@H]3CC[C@]12C` as the compound, how does the AC50 read?
Answer: Its AC50 is 20 µM (active).

Question: For `CCCCC(CC)CN1C(=O)C2C3C=CC(C3)C2C1=O` (centres undefined), which outcome is on record?
Answer: The outcome was “inactive”.

Question: Which outcome does the source give for `O=C(c1ccccc1)C1CCCCC1` here?
Answer: Its outcome is “inactive”.

Question: `CCCN(CCC)C(=O)SCC` was tested. Which outcome did it give?
Answer: Its outcome is “inactive”.

Question: Which outcome does the source give for `CCCOC(=O)c1ccc(C(=O)OCCC)nc1` here?
Answer: The outcome was “inactive”.

Question: How did the outcome turn out when `CCCOC(=O)NCCCN(C)C` was run?
Answer: The outcome was “inactive”.
